From PubChem BioAssay (Tox21)
Records with an inconclusive call do not appear. The source made the active and inactive calls. Unless noted, calls come from the whole dose curve; as a rule, active = well fitted curve in the direction sought with a large enough effect in the repeat runs; inconclusive = weak or mixed curves; inactive = no such curve, though single readings can be large; an effect the other way counts as inactive or inconclusive.

Key:
[1] = qHTS assay to identify small molecule antagonists of the vitamin D receptor (VDR) signaling pathway - cell viability counter screen (AID 743225); note: nearly all actives have a fitted effect of over 50% in size
How it was run: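 Compounds were pinned onto VDR-bla HEK 293T cells together with 1-alpha,25-dihydroxyvitamin D3 at 3 nM final. After 16 h at 37C and 5% CO2 plus the reporter readout, cell viability was measured by CellTiter-Glo luminescence (30 min, room temperature).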

[2] = qHTS assay to identify small molecule agonists of the NFkB signaling pathway (AID 1159509; active = well fitted curve in the direction sought with a large enough effect in the signal ratio in the repeat runs, not every such curve was filed as active; the % refers to the signal ratio)
How it was run: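 NFkB-bla ME-180 cells with a beta-lactamase reporter under an NF-kB response element were plated overnight, treated with compounds in DMSO for 5 hr at 37 C, then loaded with FRET substrate for 1.5 hr at room temperature.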

[3] = qHTS assay to identify small molecule agonists of the NFkB signaling pathway - cell viability counter screen (AID 1159515; calls by dose curve; note: nearly all actives have a fitted effect of over 55% in size)
How it was run: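 5 hr compound treatment of NFkB-bla ME-180 cells (2,000/well, seeded overnight beforehand), followed by reporter substrate for 1.5 hr. CellTiter-Glo added afterward; luminescence after 30 min RT.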

[4] = qHTS assay to identify small molecule agonists of the endoplasmic reticulum stress response signaling pathway (AID 1159516; active = well fitted activation curve with a large enough effect in the signal ratio in the repeat runs, not every such curve was filed as active; the % refers to the signal ratio)
How it was run: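 Reporter HeLa cells (ESRE-beta-lactamase) underwent 5 hr compound incubation at 37 C and 5% CO2 in quantitative HTS format. Detection followed 2 hr of FRET substrate loading at room temperature.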

[5] = qHTS assay to identify small molecule agonists of the endoplasmic reticulum stress response signaling pathway - cell viability counter screen (AID 1159517; calls by dose curve;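 note: HeLa cells carrying an ER stress response element beta-lactamase reporter; nearly all actives have a fitted effect of over 50% in size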)
How it was run: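 Luminescence readout: CellTiter-Glo, 30 min RT, same wells as the ESRE-bla reporter read. HeLa ESRE-bla, 1,500 cells/well, o/n 37 C; cpd 5 hr 37 C/5% CO2.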

[6] = qHTS assay to identify small molecule antagonists of the retinoid-related orphan receptor gamma (ROR-gamma) signaling pathway - cell viability counter screen (AID 1159520); note: nearly all actives have a fitted effect of over 50% in size
How it was run: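 Tet-on ROR gamma CHO cells (1,000/well) were plated 4 hr, given compounds in DMSO for 2 hr at 37 C, then induced with 1 uM final doxycycline for 16 hr. Viability was read as ATP by CellTiter-Glo luminescence after 30 min.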

[7] = target: Nuclear receptor ROR-gamma (Homo sapiens) (UniProt P51449); test: qHTS assay to identify small molecule antagonists of the retinoid-related orphan receptor gamma (ROR-gamma) signaling pathway (AID 1159521;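 note: CHO cells with doxycycline inducible ROR-gamma driving an RORE luciferase reporter; top concentration of the series differs between compounds; nearly all actives have a fitted effect of over 50% in size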)
How it was run: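 Test compounds were applied to Tet-on RORγ CHO cells 2 h ahead of doxycycline hyclate (1 uM final). Luciferase reporter activity was quantified by luminescence after 16 h at 37 C and 5% CO2.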

[8] = qHTS assay to identify small molecule agonists of the AP-1 signaling pathway - cell viability counter screen (AID 1159525; calls by dose curve; note: nearly all actives have a fitted effect of over 55% in size)
How it was run: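 ME-180 AP-1-bla, 2500 cells/well, Opti-MEM + 0.5% dialyzed FBS; overnight 37 °C; cpd 15-pt titration, 5 h 37 °C; CellTiter-Glo 30 min RT; luminescence read; normalised to TOAB and DMSO controls.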

[9] = qHTS assay to identify small molecule agonists of the AP-1 signaling pathway (AID 1159526; calls by dose curve)
[10] = target: Retinoic acid receptor RXR-alpha (Homo sapiens) (UniProt P19793); test: qHTS assay to identify small molecule agonists of the RXR signaling pathway (AID 1159527; calls by dose curve; note: nearly all actives have a fitted effect of over 35% in size; note: potency is the fitted concentration of half-maximal effect)
Chain of Retinoic acid receptor RXR-alpha (Homo sapiens) (P19793 whole entry, looked up): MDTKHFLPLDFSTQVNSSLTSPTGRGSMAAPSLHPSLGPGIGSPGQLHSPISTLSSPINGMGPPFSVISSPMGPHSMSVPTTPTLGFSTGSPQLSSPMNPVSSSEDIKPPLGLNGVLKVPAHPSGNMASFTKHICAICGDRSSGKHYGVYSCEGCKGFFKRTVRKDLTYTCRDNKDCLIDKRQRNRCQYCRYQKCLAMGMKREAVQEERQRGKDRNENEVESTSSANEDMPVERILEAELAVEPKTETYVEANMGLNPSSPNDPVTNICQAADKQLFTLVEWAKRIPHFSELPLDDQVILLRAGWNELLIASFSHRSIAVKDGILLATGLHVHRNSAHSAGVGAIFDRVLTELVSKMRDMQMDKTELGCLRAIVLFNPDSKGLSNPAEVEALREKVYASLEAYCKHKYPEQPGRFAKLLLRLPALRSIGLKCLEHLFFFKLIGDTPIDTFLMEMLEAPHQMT
How it was run: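 Using 9-cis retinoic acid as the reference agonist, chemicals were tested in HEK 293T cells […] for 16 hr; substrate loading lasted 2 hr at room temperature.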

[11] = qHTS assay to identify small molecule agonists of the RXR signaling pathway - cell viability counter screen (AID 1159529); note: nearly all actives have a fitted effect of over 50% in size
How it was run: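 Compounds dissolved in DMSO were pinned onto HEK 293T cells carrying a beta-lactamase reporter under RXR-alpha control and incubated 16 hr. Cytotoxicity was then quantified by CellTiter-Glo luminescence.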

[12] = qHTS assay to identify small molecule antagonists of the retinoid acid receptor (RAR) signaling pathway - cell viability counter screen (AID 1159551); note: nearly all actives have a fitted effect of over 35% in size
How it was run: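 Seed C3RL4 cells; next day add compound, then retinol to 1 uM final; incubate 6 h at 37 C; add CellTiter-Glo; read luminescence after 30 min at RT.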

[13] = qHTS assay to identify small molecule antagonists of the retinoic acid receptor (RAR) signaling pathway (AID 1159552; note: nearly all actives have a fitted effect of over 50% in size)
How it was run: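 Test chemicals and DMSO controls were pin-transferred onto C3RL4 cells a day after seeding; retinol (1 uM final) followed at once. Luminescent reporter output was quantified after 6 hr of co-incubation and 30 min with detection reagent.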

[14] = qHTS assay to identify small molecule agonists of the retinoic acid receptor (RAR) signaling pathway (AID 1159553); settings: C3RL4 RARE luciferase reporter, agonist, 6 h; activation: at 73.3 µM (top of the series)
How it was run: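 Activation of retinol signaling was monitored via a RARE luciferase reporter in C3RL4 cells. After 6 hr compound treatment at 37 C, detection reagent was added for 30 min at room temperature before luminescence reading.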

[15] = qHTS assay to identify small molecule antagonists of the estrogen related receptor (ERR) signaling pathway from Tox21 library - cell viability counter screen (AID 1224834); note: nearly all actives have a fitted effect of over 30% in size
How it was run: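 CellTiter-Fluor fluorescence measured; ERR cells; 17.5 h compound incubation at 37 C; 30 min reagent step.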

[16] = target: Luciferin 4-monooxygenase (Photinus pyralis) (UniProt P08659); test: qHTS assay to identify small molecule inhibitors of firefly luciferase (AID 1224835); note: nearly all actives have a fitted effect of over 25% in size
Chain of Luciferin 4-monooxygenase (Photinus pyralis) (P08659 whole entry, looked up): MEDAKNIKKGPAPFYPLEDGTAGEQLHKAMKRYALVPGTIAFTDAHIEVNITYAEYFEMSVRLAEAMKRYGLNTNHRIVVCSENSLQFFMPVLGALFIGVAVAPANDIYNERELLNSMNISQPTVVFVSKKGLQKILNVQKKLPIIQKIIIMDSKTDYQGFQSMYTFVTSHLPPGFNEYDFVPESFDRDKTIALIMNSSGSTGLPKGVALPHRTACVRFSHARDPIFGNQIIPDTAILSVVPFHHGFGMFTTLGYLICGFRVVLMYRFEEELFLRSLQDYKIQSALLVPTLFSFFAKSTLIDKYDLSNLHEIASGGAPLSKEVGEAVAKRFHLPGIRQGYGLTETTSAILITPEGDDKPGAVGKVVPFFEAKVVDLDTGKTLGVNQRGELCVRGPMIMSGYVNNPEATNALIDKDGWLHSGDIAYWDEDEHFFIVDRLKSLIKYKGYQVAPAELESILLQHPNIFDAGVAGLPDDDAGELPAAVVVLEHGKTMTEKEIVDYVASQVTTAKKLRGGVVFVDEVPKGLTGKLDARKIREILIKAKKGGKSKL
How it was run: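 Quantitative HTS format; KM concentrations of both substrates. Purified P. pyralis FLuc activity quantified from luminescence images.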

[17] = qHTS assay to identify small molecule agonists of the constitutive androstane receptor (CAR) signaling pathway - cell viability counter screen (AID 1224836); note: nearly all actives have a fitted effect of over 45% in size
How it was run: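 23 h treatment, 37 C, 5% CO2. Cell line: HepG2 stably expressing hCAR with a CYP2B6-2.2kb construct. Co-treatment: PK11195, 0.75 uM final. Read-out: CellTiter-Fluor fluorescence intensity.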

[18] = qHTS assay to identify small molecule antagonists of the constitutive androstane receptor (CAR) signaling pathway - cell viability counter screen (AID 1224837); note: nearly all actives have a fitted effect of over 45% in size
How it was run: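 Using CellTiter-Fluor, viability is scored in HepG2 cells stably carrying hCAR and a 2.2kb CYP2B6 reporter after 23 hr compound exposure across 15 concentrations, with CITCO present at 50 nM.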

[19] = qHTS assay to identify small molecule agonists of the vitamin D receptor (VDR) signaling pathway - cell viability counter screen (AID 743224); note: nearly all actives have a fitted effect of over 50% in size
How it was run: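 Here cell health was gauged by luminescent ATP detection (CellTiter-Glo, 30 min RT) in VDR-bla cells that had been incubated with test compounds for 16 h at 37C and 5% CO2.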

[20] = target: Nuclear receptor subfamily 1 group I member 3 (Homo sapiens) (UniProt Q14994); test: qHTS assay to identify small molecule antagonists of the constitutive androstane receptor (CAR) signaling pathway (AID 1224838);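 note: HepG2 cells stably expressing hCAR with CYP2B6 luciferase reporter stimulated by CITCO; nearly all actives have a fitted effect of over 40% in size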
Chain of Nuclear receptor subfamily 1 group I member 3 (Homo sapiens) (Q14994 whole entry, looked up): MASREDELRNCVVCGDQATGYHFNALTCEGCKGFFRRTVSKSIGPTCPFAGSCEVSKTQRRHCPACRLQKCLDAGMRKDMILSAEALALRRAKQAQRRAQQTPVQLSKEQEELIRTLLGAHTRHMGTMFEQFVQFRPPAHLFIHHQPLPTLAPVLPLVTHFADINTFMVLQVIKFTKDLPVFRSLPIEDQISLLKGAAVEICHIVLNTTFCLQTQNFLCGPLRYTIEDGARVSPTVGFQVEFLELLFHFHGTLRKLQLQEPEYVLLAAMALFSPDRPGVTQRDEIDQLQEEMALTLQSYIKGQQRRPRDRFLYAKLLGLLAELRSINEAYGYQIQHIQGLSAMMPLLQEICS
How it was run: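 Reporter luminescence was quantified after 24 h exposure of hCAR/CYP2B6-2.2kb double-stable HepG2 cells to compounds at 15 concentrations in the presence of 50 nM CITCO final.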

Measured: Potency

CCCCCC1Nc2cc(C(F)(F)F)c(S(N)(=O)=O)cc2S(=O)(=O)N1 (centres undefined)
not listed: [19] | [20]
inactive: all other assays above

COC(OC)C(C)c1ccccc1 (centres undefined)
not listed: [15] | [19] | [20]
inactive: all other assays above

CN[C@@H]1[C@@H](O)[C@@H](O[C@@H]2[C@H](O)[C@H](O[C@H]3OC(CN)=CC[C@H]3N)[C@@H](N)C[C@H]2N)OCC1(C)O (some centres undefined)
not listed: [17] | [18] | [20]
inactive: all other assays above

O=c1cc(O)c(Cl)c[nH]1
not listed: [17] | [20]
inactive: all other assays above

CC(CC(=O)O)CC(C)(C)C (centres undefined)
not listed: [18]
inactive: all other assays above

NC(=O)NNC(N)=O
not listed: [19] | [20]
inactive: all other assays above

NS(=O)(=O)c1cc2c(cc1Cl)NC(C(Cl)Cl)NS2(=O)=O (centres undefined)
not listed: [15] | [17] | [20]
inactive: all other assays above

CCCCCCCC[Si](OCC)(OCC)OCC
not listed: [7] | [20]
inactive: all other assays above

CCC(C)N (centres undefined)
not listed: [11] | [18] | [20]
inactive: all other assays above

Cc1ccc(C(=O)C(=O)O)cc1C
not listed: [11] | [15] | [20]
inactive: all other assays above

NC(Cc1c[nH]c2ccccc12)C(=O)O (centres undefined)
not listed: [15] | [17] | [18] | [20]
inactive: all other assays above

Cc1cc(O)c2c(c1)C(=O)c1cccc(O)c1C2=O
not listed: [11] | [15] | [20]
inactive: all other assays above

CC(C)C(=O)c1ccccc1
not listed: [7] | [17] | [20]
inactive: all other assays above

CCCCCC(=O)OCC
not listed: [11] | [19] | [20]
inactive: all other assays above

C=C(C)C(=O)OC
not listed: [7] | [16]
inactive: all other assays above

CCCCCCCCCCC
active: [10] 12.3 µM
not listed: [7] | [15]
inactive: all other assays above
